The target in this assay is pT7_6His-AlfaTag-ZIF268 (human, UniProt P18146 335-423). In words: PADIT-seq. Particulars: dsDNA, one strand shown.

This passage reports binding signal results from article doi:10.1101/2024.03.05.583629.

“CTCGAGGATATCAAGATCTGGCCTCGGCGGCCCACGCGGAACCTCTAGCTAGCCGACTCACTATAGGGATAATCGCCCTGAGCAAAGACC” returned a binding signal of 0.55 ± 0.0922 log2FC. The result for “CTCGAGGATATCAAGATCTGGCCTCGGCCGGTGGGCGGGAACCTCTAGCTAGCCGACTCACTATAGGGATAATCGCCCTGAGCAAAGACC” reads 1.3 ± 0.0687 log2FC. The result for “CTCGAGGATATCAAGATCTGGCCTCGGCAGATGGGCGGGAACCTCTAGCTAGCCGACTCACTATAGGGATAATCGCCCTGAGCAAAGACC” reads 0.0303 ± 0.101 log2FC; that for “CTCGAGGATATCAAGATCTGGCCTCGGCCGCGGTCGCGGAACCTCTAGCTAGCCGACTCACTATAGGGATAATCGCCCTGAGCAAAGACC”, 0.00429 ± 0.0911 log2FC. The figure for “CTCGAGGATATCAAGATCTGGCCTCGGCCGCCTCCGCGGAACCTCTAGCTAGCCGACTCACTATAGGGATAATCGCCCTGAGCAAAGACC” is 0.383 ± 0.0978 log2FC; for “CTCGAGGATATCAAGATCTGGCCTCGGCCGCCCGCGCGGAACCTCTAGCTAGCCGACTCACTATAGGGATAATCGCCCTGAGCAAAGACC” it is 0.122 ± 0.126 log2FC; for “CTCGAGGATATCAAGATCTGGCCTCGGCCTGTGGGCGGGAACCTCTAGCTAGCCGACTCACTATAGGGATAATCGCCCTGAGCAAAGACC” it is 2.23 ± 0.0754 log2FC.
